FXN GAA850 act – increases GAA850 frataxin promoter reporter activity; HEK293 lucGAA850 FXN promoter luciferase reporter, 24 h; percent of 10 µM SAHA response; AID 540364; activation, % at 6 µM; 360,000 compounds, 0.56% hits;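 active = activation above the average of all compounds screened plus 3 SD, cutoff fixed separately per campaign, cut at about 7.5% in these data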;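 note: 0% = DMSO wells and 100% = 10 µM SAHA wells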
PAX8 reporter – PAX8 transcriptional activity inhibition; inhibition, % at 12.6 µM; 360,000 compounds, 1.2% hits; RMG-I TPO-luciferase reporter, SteadyGlo, 24 h;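 active = mean replicate inhibition at least 60% with every replicate also reaching 60%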;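 note: luciferase light reporting Pax8 driven TPO promoter activity; plate controls were median of neutral control wells for no effect and mitoxantrone controls for full effect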
EWS-Fli inh – EWS/Fli transcriptional activity inhibition. A673 NR0B1-luciferase reporter, viability-normalised. inhibition, % at 12.6 µM. 350,000 compounds, 0.67% hits;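 active = mean inhibition of at least 50% after viability correction, with every replicate also passing that limit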;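 note: firefly luciferase signal divided by Alamar Blue viability fluorescence both relative to DMSO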
HIV Env fusion – HIV envelope-mediated fusion inhibition; HeLa-JRFL Env/CEM21 cell fusion, luciferase; inhibition, % at 12.3 µM; 360,000 compounds, 1.1% hits;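 active = mean replicate inhibition score of at least 50 and every replicate individually at or above 50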;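 note: 0% = plate neutral controls and 100% = maraviroc near 300 nM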
F508del corr – CFTR F508del correction in bronchial cells. CFBE cells, YFP halide quenching; stimulated with forskolin plus potentiator P3; % fluorescence drop versus neutral controls. activity (quench increase), % at 7.58 µM. 350,000 compounds, 0.36% hits;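 active = mean added fluorescence quench of at least 8% versus neutral control, with both replicates also reaching 8%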;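 note: cells transiently co-express mutant CFTR-F508del with the halide-sensitive YFP; corrector assay measuring rescue of mutant channel to the surface after 24 h compound exposure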
Starred values were filed as active, the others as inactive; i = inactive; ? = inconclusive; · = no result given; ! = not active in a repeat; [ ] = dose if it differs, or a comment. Most compounds without a hit are left out; they make up all but 2.5% or so of the library.

SMILES	FXN GAA850 act	PAX8 reporter	EWS-Fli inh	HIV Env fusion	F508del corr
C[C@@H]1CN([C@@H](C)CO)C(=O)c2cc(NS(=O)(=O)c3cccs3)ccc2O[C@@H](C)CCCCO[C@H]1CN(C)Cc1ccc(C(F)(F)F)cc1	·	83.8*	17.2	58.4*[16.7 µM]	-0.3
O=C1C=C(NCc2ccc(Cl)c(Cl)c2)CC1	0.4	·	·	·	·
CC(Sc1nnc2ccccn12)C(=O)NCc1ccc2c(c1)OCO2 (stereo not drawn)	0.4	-31.6	-1.4	-13.0	-0.3
COc1cccc(NC(=O)c2nc(SC)ncc2Cl)c1	2.4	24.2	-11.4	0.0	4.3
CC(C)C(=O)N1CCN(c2ccc(NC(=O)c3ccc([N+](=O)[O-])o3)cc2Cl)CC1	6.1	88.3*	61.2*	i	-3.9
COCC(=O)N1[C@H](C#N)[C@@H](c2ccccc2-c2ccccc2F)[C@@H]1CO	·	·	2.5	·	-0.6
C[C@@H]1CN([C@@H](C)CO)C(=O)c2cc(NC(=O)Nc3ccc(F)cc3)ccc2O[C@@H](C)CCCCO[C@@H]1CN(C)S(=O)(=O)c1ccccc1	·	-13.3	3.9	-7.9[16.7 µM]	1.5
COc1ccc2c3c([nH]c2c1)[C@@H](CO)N(C(=O)CN1CCOCC1)CC31CCN(CC2CCCC2)CC1	·	-0.9	-6.7	·	2.1
O=C(NC1CCCCC1)N1C[C@@H]2N[C@H](C1)C2c1ccc(-c2cccc(F)c2)cc1 (stereo partly drawn)	·	62.6*!	-7.9	·	-1.1
Cn1c(N2CCOCC2)c(/C=N/OC(=O)c2ccc(F)cc2)c2ccccc21	-3.1	·	·	59.3*	·
N#C/C(=C/c1ccc(N2CCCCC2)o1)C(=O)Nc1ccc2ccccc2c1	1.6	-96.9	-90.0	-8.0	9.6*
CC1CN(S(=O)(=O)c2ccc(C(=O)Nc3nnc(-c4ccco4)o3)cc2)CC(C)O1 (stereo not drawn)	0.1	1.6	6.0	-2.0	·
CC(=O)N1CCc2c(sc(NC(=O)c3ccc(S(=O)(=O)N(C)C)cc3)c2C#N)C1	-0.4	-20.4	-10.3	-1.2	-0.4
CCc1nnc(NC(=O)CCS(=O)(=O)c2ccccc2)s1	-1.0	9.4	-28.5	6.0	2.8
O=C1CN(C(=O)Cn2ncc(Cl)c(Cl)c2=O)c2ccccc2N1	1.9	95.3*	21.5	-169.6	0.2
CC(=NNc1nc2ccccc2o1)c1cc2ccccc2cn1	1.6	·	27.3	28.5	2.0
C=CS(=O)(=O)c1ccc(Oc2ccc(S(=O)(=O)C=C)cc2)cc1	-13.8	98.0*	52.6*	-354.8	·
O=C(Nc1cccc(F)c1)N1C[C@@H]2N[C@H](C1)C2c1ccc(-c2ccc(F)cc2)cc1 (stereo partly drawn)	·	85.8*!	2.6	·	-3.2
CCOC(=O)c1[nH]c(C)c(C(=O)OCC(=O)NC(C)c2ccc(F)cc2)c1C (stereo not drawn)	-4.7	28.0	54.1*	·	7.4
COc1ccc(-c2c[n+]3c(n2-c2ccccc2)SCC3)cc1	-0.9	7.4	12.8	1.6	-2.7
COc1ccc(C(=O)CCN2CCc3cc(OC)c(OC)cc3C2)cc1	0.6	71.0*	-6.2	10.6	-2.5
CC(=O)c1cccc(-c2ccnc3c2CC(C(=O)NCc2ccccc2)O3)c1 (stereo not drawn)	-1.8	82.8*	63.1*	-124.4	4.1
CC(=O)c1cccc(-c2ccc3c(c2)C(C)(Cc2ccccc2F)C(=O)N3)c1 (stereo not drawn)	1.7	13.6	8.3	5.0	-5.6
COc1ccc(S(=O)(=O)Nc2ccc3c(c2)CC(=O)N([C@@H](C)CO)C[C@H](C)[C@@H](CN(C)Cc2ccc(-c4ccccc4)cc2)O3)cc1	·	?	37.9	-25.0[16.7 µM]	3.9
CCCOc1ccc(Br)cc1CSC(=N)N	-2.1	32.0	28.6	61.7*	4.7
SMILES	FXN GAA850 act	PAX8 reporter	EWS-Fli inh	HIV Env fusion	F508del corr
C[C@H]1CCCCO[C@H](CN(C)C(=O)Nc2ccc(C(F)(F)F)cc2)[C@@H](C)CN([C@@H](C)CO)C(=O)c2cc(NS(=O)(=O)c3ccc(Cl)cc3)ccc2O1	·	90.7*	12.6	48.1[16.7 µM]	-3.4
CCOc1ccc(OCC)c(NC(=O)CSc2nc3ccccc3c(=O)n2C)c1	1.6	·	·	91.0*	·
CCC(=O)N1CC2(C1)CN(C(=O)NC1CCCC1)[C@H](CO)c1c2c2ccc(OC)cc2n1C	·	-5.2	-12.5	·	0.9
O=S(=O)(c1cccc(F)c1)N1CC[C@H]2[C@H](CO)Nc3ccc(-c4cccc(F)c4)cc3[C@H]21	·	15.8	-1.0	·	2.6
Cc1noc(C)c1S(=O)(=O)N(C)C[C@@H]1Oc2ccc(NC(=O)CCN3CCOCC3)cc2CC(=O)N([C@@H](C)CO)C[C@@H]1C	·	-1.2	12.5	·	-4.2
COc1ccc2c(c1)CC[C@@H]1[C@@H]2CC[C@]2(C)[C@@H](C(C)=O)C[C@@H]12	1.8	-15.0	-18.6	-1.3	0.4
C[C@@H]1CN([C@@H](C)CO)C(=O)c2cc(NC(=O)Nc3cccc4ccccc34)ccc2O[C@@H](C)CCCCO[C@@H]1CN(C)Cc1ccc2c(c1)OCO2	·	34.7	10.8	-0.3[16.7 µM]	8.8*
Cn1c(SCC(=O)c2ccccc2)nnc1-c1ccccn1	3.3	89.5*	-97.5	-13.0	-1.6
C[C@H]1CN([C@@H](C)CO)C(=O)c2cc(-c3cccnc3)cnc2O[C@H]1CN(C)C(=O)C1CCCCC1	·	·	-7.0	11.6[16.7 µM]	-1.8
CCOC(=O)c1cnc(-c2cccc(OC)c2)[nH]c1=O	0.1	·	·	-65.2	·
C[C@H](CO)N1C[C@H](C)[C@H](CN(C)Cc2cccc(F)c2)Oc2cc(C#CC3CC3)ccc2S1(=O)=O	·	·	12.8	9.8[16.7 µM]	2.6
Cc1ccc(C(=O)Nc2nc3ccccc3[nH]2)cc1	-10.1	80.6*	77.5*	-77.0	2.5
CO[C@@H]1CN(C)C(=O)c2ccc(NC(=O)C3CC3)cc2OC[C@@H](C)N(C(=O)CN(C)C)C[C@@H]1C	·	-7.5	-1.0	·	-1.1
Cc1ccc(-c2c[n+]3c(n2-c2ccccc2)SCC3)cc1	-2.8	15.3	19.6	59.0*	0.5

Bioassay records (PubChem BioAssay)
